As usually defined, the inhibition is the drop in the measured response relative to a control, in per cent.

Among all 360,000 compounds or so, about 4,500 (1.2%) were called active. Rule as the data show it: active = inhibition above about 30%; inactive = the rest. Many of the other results were omitted from the sample, so actives are more common in it than they were.

This assay in a line: inhibition of GDH and TPI enzymes – biochemical, absorbance, full deck, artefact control for M. tuberculosis FBA inhibitor project, primary screen (AID 588335).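 Also: 0% = DMSO wells and 100% = wells lacking the enzyme.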 The following applies: GDH-TPI coupled enzyme counterscreen, NADH absorbance; at 4.8 µM; stronger effect = higher value. (Counterscreens check selectivity or assay interference.)
With `O=C(N/N=C/C=C/c1ccccc1)C1CC1(c1ccccc1)c1ccccc1` (configuration not stated), the inhibition is 21.3% (inactive).

Consider `CCN(CC)c1ccc(NC(=O)CCc2nnc3ccc(N4CCCCC4)nn23)c(C)c1`, for which the inhibition is 13.9% (inactive).

As for `COc1ccccc1/C=C1\SC(=O)N(CCC(=O)N(C)C2CCS(=O)(=O)C2)C1=O` (configuration not stated), the inhibition is 26.5% (inactive).

Take `COc1ccc(/C=C/C(=O)NC(=S)NN2CCCCC2c2cccnc2)cc1` (configuration not stated): the inhibition is 10.5% (inactive).

Consider `Cc1ccc(C(=O)O)cc1N1C(=O)CCCC1=O`, for which the inhibition was 2.24% (inactive).

For the compound `NC(=O)c1nsc(C(=O)N(CCCN2CCOCC2)C(C(=O)NC2CCCCC2)c2ccc(Cl)cc2)c1N` (configuration not stated), the inhibition was 3.02% (inactive).

Regarding `Cc1ccc2c(O)c(Cc3ccccc3)c(=O)[nH]c2n1`, the inhibition is 12.7% (inactive).

Turning to `CC(Oc1ccc(F)cc1)C(=O)Nc1cc(S(=O)(=O)N2CCOCC2)ccc1N1CCN(C)CC1` (configuration not stated), the inhibition was -7.32% (inactive).

`O=C(C[C@H]1C[C@H]2c3cc(NS(=O)(=O)c4ccc(F)cc4)ccc3O[C@H]2[C@H](CO)O1)NCc1cc(F)ccc1F`: the inhibition was -2.37% (inactive).

For `O=C1COc2ccc(C(=O)COC(=O)c3cccnc3Cl)cc2N1`, the inhibition was 1.57% (inactive).

For the compound `C=CCNC(=S)/N=c1/ccccn1Cc1ccccc1`, the inhibition was 33.6% (active).

With `COc1cc(/C=N/NC(=S)Nc2cccnc2)cc(OC)c1O`, the inhibition was 31.5% (active).

As to `COc1ccccc1/C=C/C=N/NC(=O)CN1CCN(Cc2ccccc2)CC1`, the inhibition is 49.7% (active).

For the compound `CSc1ccccc1NC(=O)CN(C)CC(=O)Nc1cccc(Br)c1`, the inhibition was -2.5% (inactive).

Consider `COc1ccc(C)cc1N(C(=O)Cn1nnc(-c2ccc(C)o2)n1)C(C(=O)NC1CCCC1)c1ccncc1` (configuration not stated), for which the inhibition is -13.4% (inactive).

Take `O=C1NC(c2ccccc2)=NC1(Nc1ccccn1)C(F)(F)F` (configuration not stated): the inhibition was -8.86% (inactive).

`Cc1ccc(C(=O)CN2C(=O)NC3(CCc4ccccc43)C2=O)c(C)c1` (configuration not stated): the inhibition is -0.34% (inactive).

In the case of `Cc1ccc(C(=O)N/C(=C/c2ccc(-c3cccc([N+](=O)[O-])c3)o2)C(=O)NCCCN(C)C)cc1`, the inhibition was 58.5% (active).

As for `Cc1onc(-c2ccccc2)c1-c1nnc(COC(=O)c2ccc(N(C)C)cc2)o1`, the inhibition was 16.8% (inactive).

As for `O=C1CN(C(=O)CN2C(=O)NC3(CCCCC3)C2=O)c2ccccc2N1`, the inhibition was 7.32% (inactive).

In the case of `Cc1ccc(C)c(N2CCN(C(=O)CCc3nc(-c4cccc(C(F)(F)F)c4)no3)CC2)c1`, the inhibition is 0% (inactive).

Consider `NS(=O)(=O)c1ccc(CNC(=O)c2ccc(Cl)cc2[N+](=O)[O-])cc1`, for which the inhibition is -1.13% (inactive).

Regarding `O=C(NCc1ccc2c(c1)OCO2)c1cc2c(s1)CS(=O)(=O)C2`, the inhibition is 3.7% (inactive).

`O=C(NNS(=O)(=O)c1ccccc1C(F)(F)F)c1cc2ncc(C(F)(F)F)cc2s1`: the inhibition is 12.3% (inactive).

In the case of `CC1(Oc2ccc(Cl)cc2)CCN(Cc2csc3ccccc23)C1` (configuration not stated), the inhibition was -8.04% (inactive).

For the compound `COC(=O)c1ccc(Nc2ncnc3sccc23)cc1`, the inhibition is 8.09% (inactive).

As for `CCCc1ccc(C(O)c2ncc(-c3cccc(OC)c3)[nH]2)cc1` (configuration not stated), the inhibition was -5.36% (inactive).

In the case of `CCCCN(C(=O)C(CCSC)N1C(=O)c2ccccc2C1=O)c1c(N)n(CCC)c(=O)[nH]c1=O` (configuration not stated), the inhibition was 6.94% (inactive).

Turning to `CC(C(=O)Nc1ccc(F)c(F)c1F)N1CCCCCC1` (configuration not stated), the inhibition is -6.72% (inactive).

Consider `Cc1ccc(S(=O)(=O)N2CCCCC2)cc1C(=O)N1CCN(CCO)CC1`, for which the inhibition was -15.1% (inactive).

Take `Cc1ccccc1-n1c(C)cc(/C=C2\NC(=O)NC2=O)c1C`: the inhibition is 32.7% (active).

`O=C(CSc1ccc(/C=N/NC(=O)c2cccc(F)c2)o1)Nc1ccccc1`: the inhibition was 33.1% (active).

In the case of `Cc1[nH]c2ccccc2c1/C=C(/C#N)C(=O)NC(C)C`, the inhibition was 6.92% (inactive).

As for `Oc1cccc(CCc2ccccn2)c1`, the inhibition was 7.36% (inactive).

On to `CC(=O)c1ccc(Nc2nc(C(N)c3ccccc3Cl)cs2)cc1` (configuration not stated), for which the inhibition is 29.2% (inactive).

Consider `Cc1ccc(C(=O)N/C(=C/c2cccs2)C(=O)N2CCCCC2)cc1`, for which the inhibition is 1.16% (inactive).

As for `CC1C=CCC2C(=O)N(c3cccc(C(=O)N4CCCCCC4)c3)C(=O)C12` (configuration not stated), the inhibition was 5.39% (inactive).

Consider `COc1cc(Nc2nc3ccc(Cl)cc3n3cnnc23)cc(OC)c1OC`, for which the inhibition is -2.21% (inactive).

Regarding `CCOC(=O)c1cc2cc(C)ccc2[nH]1`, the inhibition is 8.07% (inactive).

On to `CCc1ccc(/C=C2\SC(N3CCOCC3)=NC2=O)cc1`, for which the inhibition is 30.8% (active).

In the case of `O=C(N/N=C/c1cc(Br)c(O)c([N+](=O)[O-])c1)C(O)(c1ccccc1)c1ccccc1`, the inhibition was 79.3% (active).

On to `CCc1ccc(Nc2ncc3c(n2)CC(c2ccco2)CC3=O)cc1` (configuration not stated), for which the inhibition was 37.7% (active).

For the compound `COc1ccc(N2CCN(CCNC(=O)c3nnc(Cc4c(F)cccc4Cl)o3)CC2)cc1`, the inhibition was 5.33% (inactive).

On to `CCOC(=O)N/N=C/c1cn(Cc2ccccc2Cl)c2ccccc12`, for which the inhibition is 17% (inactive).

For the compound `COc1ccc(/C=N/n2nnnc2N)cc1OC`, the inhibition is 21.5% (inactive).

Regarding `CCCCC1S/C(=N/N=C/c2cccs2)NC1=O` (configuration not stated), the inhibition is 23.8% (inactive).

With `O=C(CSc1nc(-c2ccco2)cc(C(F)(F)F)n1)N1CCc2ccccc2C1`, the inhibition was 10.9% (inactive).

On to `CC(C)c1cc(C(=O)N/N=C/C(Br)=C/c2ccccc2)n[nH]1`, for which the inhibition was 36.9% (active).

In the case of `CC1CCN(C2=NC(=O)/C(=C/c3cn[nH]c3-c3ccccc3)S2)CC1`, the inhibition was 33.8% (active).

Consider `Cn1c(=NC(=O)c2ccco2)sc2cccc(F)c21`, for which the inhibition is 51% (active).

As to `Cc1ccc(-c2csc(C(C#N)=C(O)CN3CCN(C(=O)c4ccco4)CC3)n2)cc1`, the inhibition was 21.6% (inactive).

Regarding `COc1ccc2[nH]c(=O)c(CNc3ccc(C)c(C)c3)cc2c1`, the inhibition is 7.26% (inactive).

Consider `COc1ccccc1-n1c(O)c(C=NC2CC2)c(=O)[nH]c1=O`, for which the inhibition is -4.18% (inactive).

As for `C[C@@H]1CN([C@H](C)CO)C(=O)c2cc(Br)cnc2O[C@@H]1CN(C)Cc1cncnc1`, the inhibition was 13.4% (inactive).

`CCOC(=O)c1nc(Nc2ccc(C(=O)OC)cc2)c2ccccc2n1`: the inhibition was 33.2% (active).

In the case of `Cc1cccc(C(=O)OCC(=O)NCC(C)C)c1O`, the inhibition was 2.88% (inactive).

As to `CCOc1ccc2[nH]c(C(=O)N/N=C/c3cccc(OC)c3OC)cc2c1`, the inhibition was 42.1% (active).

As for `Oc1oc(-c2ccccc2Br)nc1/C=N/c1ccccn1`, the inhibition was 15.5% (inactive).

Take `CN1C(c2ccc(F)cc2)=CS/C1=C(/C#N)c1nnc2n1-c1ccccc1SC2`: the inhibition is 18.8% (inactive).

As to `CCOC(=O)C1(Cc2ccccc2C)CCCN(C(=O)c2ccc(COC)o2)C1` (configuration not stated), the inhibition is 6.53% (inactive).

Regarding `COC(=O)c1cc(S(=O)(=O)N2CCC(C(N)=O)CC2)oc1C`, the inhibition was 0.74% (inactive).

Turning to `O=C(N/N=C/c1cc([N+](=O)[O-])ccc1O)/C(=C\c1cccs1)NC(=O)c1ccccc1`, the inhibition is 15.7% (inactive).

As to `Cc1ccc(C(=O)N/C(=C\c2cn(S(=O)(=O)N(C)C)c3ccccc23)C(=O)N2CCCC2)cc1`, the inhibition was -3.45% (inactive).

`COc1ccc(CN2C(=O)C(C)S/C2=N/N=C/c2ccco2)cc1` (configuration not stated): the inhibition is 28.3% (inactive).

In the case of `CCC(C)[C@H](NC(=O)N1c2ccccc2NC(=O)[C@@H]1C(C)C)C(=O)N[C@@H](Cc1ccccc1)C(=O)O` (some centres not stated), the inhibition was 10.8% (inactive).

Take `O=C(NC1CCCCC1)C1CCC(CNS(=O)(=O)c2ccccc2)CC1` (configuration not stated): the inhibition was -8.09% (inactive).

Consider `CCc1nnc(NS(=O)(=O)c2ccc(NC(=S)NC(=O)/C=C/c3cccs3)cc2)s1`, for which the inhibition was 32.2% (active).

In the case of `COc1ccc(-c2cc3ccc(OCc4nn[nH]n4)cc3oc2=O)cc1`, the inhibition was 34.6% (active).

For `COc1ccc(C(=O)Oc2ccc(-c3nnco3)cc2)cc1S(=O)(=O)N1CCOCC1`, the inhibition is 7.83% (inactive).

`Cc1ccc(CNC(=O)CC(NC(=O)c2ccccc2)c2ccccc2)cc1` (configuration not stated): the inhibition was -12.7% (inactive).

For `COc1ccc(C(=O)CCC(=O)Nc2cccnc2)c(OC)c1`, the inhibition was -6.9% (inactive).

For the compound `CC1(C(=O)Nc2ccccc2Br)CCN1C(=O)CC1CC1` (configuration not stated), the inhibition was -0.89% (inactive).

Regarding `Cc1cc(C=O)c(C)n1-c1ccc(NC2CCCCC2)c([N+](=O)[O-])c1`, the inhibition was 0.62% (inactive).

Consider `CCc1cc(=O)oc2c(C)c(OCC(=O)N3CC[C@@]4(O)CCCC[C@H]4C3)ccc12`, for which the inhibition is 7.84% (inactive).

For the compound `O=C(Cn1cc2c(n1)CCCCC2)NCCN1CCOCC1`, the inhibition is -6.93% (inactive).

Turning to `CCN(CC)C(=O)CSc1nc2ccccc2n1CC(=O)N1CCN(c2ccccc2OC)CC1`, the inhibition was -6.21% (inactive).

Take `CCOc1nc(OCC)nc(-n2cc(-c3ccccc3)nn2)n1`: the inhibition is -5.88% (inactive).

As to `CC(=O)Nc1cccc(C(=O)OCN2C(=O)c3ccccc3C2=O)c1`, the inhibition was -2.41% (inactive).

For `Cc1ccc(C)c(S(=O)(=O)N(C)c2ccc(OC(=O)C3CCN(C(=O)c4ccc(F)cc4)CC3)cc2)c1`, the inhibition is -2.88% (inactive).

On to `COc1cccc(NC(=O)COC(=O)/C=C/c2ccco2)c1`, for which the inhibition is 6.67% (inactive).

Turning to `COc1ccc(/C=C2\SC(=O)N(CCC(=O)NCCCn3ccnc3)C2=O)cc1`, the inhibition is 43.6% (active).

In the case of `COc1cc(OC)c(NS(=O)(=O)c2cn(C)cn2)cc1Cl`, the inhibition was -9.45% (inactive).

Take `Cc1c(N=Nc2ccc(N(C)C)cc2)c(=O)n(-c2ccccc2)n1C`: the inhibition is 7.74% (inactive).

Turning to `CC(Sc1cccc[n+]1[O-])C(=O)Nc1cccc(S(=O)(=O)N2CCOCC2)c1` (configuration not stated), the inhibition is 0% (inactive).

As for `O=C(CNC(=O)Cc1ccccc1)NCC(=O)OCC(=O)c1ccccc1Cl`, the inhibition is 4.58% (inactive).

As to `Cc1csc(=O)n1CC(=O)Nc1ccc(S(C)(=O)=O)cc1`, the inhibition was -3.52% (inactive).

`O=C1CC(c2ccccc2)C(=O)N2C(=O)CC(c3ccccc3)C(=O)N12` (configuration not stated): the inhibition is 1.76% (inactive).

These data come from PubChem BioAssay AID588335 (The Scripps Research Institute Molecular Screening Center, 2011).
